PubChem BioAssay AID720509 (The Scripps Research Institute Molecular Screening Center, 2013)
About 760 (0.21%) of roughly 370,000 compounds were called active.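 The calls were made as follows: active = inhibition above a per-campaign cutoff: mean of compounds within control limits plus 3 SD (cut at about 15% in these data); inactive = the rest.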 The entries come from a sample that favours actives as a whole.

Molecular target: Fibrinogen beta chain (Homo sapiens) (UniProt P02675)
Experiment: small molecules displacing Tn6 from DD(E) complex – biochemical, fluorescence polarization, human fibrin, Tn6 probe, primary screen (AID 720509);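 also: 0% = median of all compound wells on the plate and 100% = blocking peptide control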
Conditions: Fibrin DD(E) TRITC-Tn6 fluorescence polarization displacement; at 8.3 µM; active compounds read high

Sequence of Fibrinogen beta chain (Homo sapiens) (P02675 whole entry, looked up): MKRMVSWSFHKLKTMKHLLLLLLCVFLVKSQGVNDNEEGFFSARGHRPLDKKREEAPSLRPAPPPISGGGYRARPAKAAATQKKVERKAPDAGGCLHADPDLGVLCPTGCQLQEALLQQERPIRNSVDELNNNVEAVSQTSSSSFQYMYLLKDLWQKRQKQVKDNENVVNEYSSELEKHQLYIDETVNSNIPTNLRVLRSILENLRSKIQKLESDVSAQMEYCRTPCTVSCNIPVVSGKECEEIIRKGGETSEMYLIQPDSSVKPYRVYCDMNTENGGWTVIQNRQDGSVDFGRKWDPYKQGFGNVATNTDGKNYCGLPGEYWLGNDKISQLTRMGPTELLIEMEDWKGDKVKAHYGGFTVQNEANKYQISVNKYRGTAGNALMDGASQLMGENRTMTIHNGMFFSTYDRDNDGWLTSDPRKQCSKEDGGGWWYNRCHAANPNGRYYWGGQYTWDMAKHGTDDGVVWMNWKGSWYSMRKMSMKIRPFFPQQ

| SMILES | inhibition |
| --- | --- |
| Cc1cc(N2CCNC[C@@H]2C)ccc1N1CC[C@H](O)C1 | 15.6% (active) |
| CO[C@H]([C@H](C)/C=C/N(C)C=O)[C@@H](C)C(=O)CC[C@H](C)[C@H](O)[C@H](C)[C@H]1OC(=O)/C=C/C(C)=C/[C@H](O)[C@H](OC)C[C@@H]2C=CC[C@@H](C[C@H](OC)[C@@]3(CO3)[C@@H](OC)C[C@@H](OC)[C@@H]1C)O2 | 1.04% (inactive) |
| OC(Cn1c2ccccc2c2ccccc21)C[n+]1ccccc1 (stereo not given) | -10% (inactive) |
| CC1CNCCN1c1ccc(Cl)cc1 (stereo not given) | 0.71% (inactive) |
| COc1c(O)ccc2c1-c1c3c(cc4c1C(C2)N(C)CC4)OCO3 (stereo not given) | 0.43% (inactive) |
| CC(=O)C1(O)CCC2C3CCC4=C(Cl)C(=O)CCC4(C)C3CCC21C (stereo not given) | -1.79% (inactive) |
| COC1=C[C@@H]2[C@@H]3Cc4ccc(OC)c(O)c4[C@]2(CCN3C)CC1=O | 5.14% (inactive) |
| COc1ccc2c(c1O)-c1cccc3c1[C@@H](C2)N(C)CC3 | 15.8% (active) |
| Fc1cccc(F)c1CN1CCN(Cc2c(F)cccc2F)CC1 | -1.68% (inactive) |
| COc1ccccc1-n1c(O)c(C=NC2CC2)c(=O)[nH]c1=O | -5.91% (inactive) |
